In PubChem BioAssay (NCATS):
Records with an inconclusive call do not appear. The source made the active and inactive calls. The call rests on the fitted dose curve; in most records, active means well fitted cell-killing curve with a large enough effect; inconclusive means small, poorly fitted or top-dose-only effect, or effect the other way; inactive means flat fitted curve, though single readings scatter.

How the values were obtained:
Experiment in all cases: Primary qHTS to identify gynecologic anti-cancer compounds using libraries of approved drugs and bioactive compounds (AID 1345084); further: nearly all actives have a fitted effect of over 55% in size
CAOV3 = settings: Gynecologic cancer cell panel viability, ATPlite luminescence, 48 h; series mostly up to 57.5 µM
Outline: (§1)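 Five-point cytotoxicity, 48 h drug exposure at 37 C, 5% CO2, on cells seeded 16 h beforehand. ATP content read by ATPlite luminescence.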

CASKI = settings: Gynecologic cancer cell panel viability, ATPlite luminescence, 48 h; series mostly up to 57.5 µM
Outline: as §1

Es-2 = settings: Gynecologic cancer cell panel viability, ATPlite luminescence, 48 h; series mostly up to 57.5 µM
Outline: as §1

HeLa = settings: Gynecologic cancer cell panel viability, ATPlite luminescence, 48 h; series mostly up to 57.5 µM
Outline: as §1

Hek293T = settings: Gynecologic cancer cell panel viability, ATPlite luminescence, 48 h, control line for the selectivity index; series mostly up to 57.5 µM
Outline: as §1

JEG-3 = settings: Gynecologic cancer cell panel viability, ATPlite luminescence, 48 h; series mostly up to 57.5 µM
Outline: as §1

OV90 = settings: Gynecologic cancer cell panel viability, ATPlite luminescence, 48 h; series mostly up to 57.5 µM
Outline: as §1

PA-1 = settings: Gynecologic cancer cell panel viability, ATPlite luminescence, 48 h; series mostly up to 57.5 µM
Outline: as §1

SKOV3 = settings: Gynecologic cancer cell panel viability, ATPlite luminescence, 48 h; series mostly up to 57.5 µM
Outline: as §1

Tov-21-G = settings: Gynecologic cancer cell panel viability, ATPlite luminescence, 48 h; series mostly up to 57.5 µM
Outline: as §1
On the % scale 0 is the no-effect control and ±100 the full control effect.

COC1=CC(=O)O[C@@H](CCc2ccccc2)C1
inactive: Potency (CAOV3) | Potency (CASKI) | Potency (Es-2) | Potency (HeLa) | Potency (Hek293T) | Potency (JEG-3) | Potency (OV90) | Potency (PA-1) | Potency (SKOV3) | Potency (Tov-21-G)

CN1[C@@H]2CC[C@H]1CC(OC(=O)C1C=Nc3ccccc31)C2 (stereo not given in full)
inactive: Potency (CAOV3) | Potency (CASKI) | Potency (Es-2) | Potency (HeLa) | Potency (Hek293T) | Potency (JEG-3) | Potency (OV90) | Potency (PA-1) | Potency (SKOV3) | Potency (Tov-21-G)

CC(C)(O)[C@H]1O[C@H]2CC[C@@]3(C)[C@@](O)(CC[C@H]4Cc5c([nH]c6ccccc56)[C@@]43C)C2=CC1=O
inactive: Potency (CAOV3) | Potency (CASKI) | Potency (Es-2) | Potency (HeLa) | Potency (Hek293T) | Potency (JEG-3) | Potency (OV90) | Potency (PA-1) | Potency (SKOV3) | Potency (Tov-21-G)

C1=C2CCCN[C@H]2[C@@H]2C[C@H]1[C@H]1CCCCN1C2
inactive: Potency (CAOV3) | Potency (CASKI) | Potency (Es-2) | Potency (HeLa) | Potency (Hek293T) | Potency (JEG-3) | Potency (OV90) | Potency (PA-1) | Potency (SKOV3) | Potency (Tov-21-G)

CC(C)(C)c1cc(C(C)(C)C)c2c(c1)C(O)(C(F)(F)F)C(=O)O2 (stereo not given)
inactive: Potency (CAOV3) | Potency (CASKI) | Potency (Es-2) | Potency (HeLa) | Potency (Hek293T) | Potency (JEG-3) | Potency (OV90) | Potency (PA-1) | Potency (SKOV3) | Potency (Tov-21-G)

C=C1[C@@H]2CC[C@@]3(C)[C@H](c4ccoc4)OC(=O)C[C@]13O[C@H]1CC(=O)C(C)(C)[C@H](C(OC(C)=O)C(=O)OC)[C@]12C (stereo not given in full)
inactive: Potency (CAOV3) | Potency (CASKI) | Potency (Es-2) | Potency (HeLa) | Potency (Hek293T) | Potency (JEG-3) | Potency (OV90) | Potency (PA-1) | Potency (SKOV3) | Potency (Tov-21-G)

CC(=O)OC1CC(O)C2(C)C(CC(OC(C)=O)C3(C)C2CCC2(C)C(c4ccoc4)C(=O)C4OC423)C1(C)C (stereo not given)
inactive: Potency (CAOV3) | Potency (CASKI) | Potency (Es-2) | Potency (HeLa) | Potency (Hek293T) | Potency (JEG-3) | Potency (OV90) | Potency (PA-1) | Potency (SKOV3) | Potency (Tov-21-G)

C[C@@H]1C(=O)O[C@H]2[C@H](O)[C@@]34[C@@H]5OC(=O)[C@@]3(O[C@@H]3OC(=O)[C@@H](O)[C@@]34[C@H](C(C)(C)C)[C@H]5O)[C@@]12O
inactive: Potency (CAOV3) | Potency (CASKI) | Potency (Es-2) | Potency (HeLa) | Potency (Hek293T) | Potency (JEG-3) | Potency (OV90) | Potency (PA-1) | Potency (SKOV3) | Potency (Tov-21-G)

CN(C(=O)Cc1ccccc1)C(CN1CCCC1)c1ccccc1 (stereo not given)
inactive: Potency (CAOV3) | Potency (CASKI) | Potency (Es-2) | Potency (HeLa) | Potency (Hek293T) | Potency (JEG-3) | Potency (OV90) | Potency (PA-1) | Potency (SKOV3) | Potency (Tov-21-G)

Oc1ccc2c3c1O[C@H]1[C@H](N(CCCl)CCCl)CC[C@@]4(O)[C@@H](C2)N(CC2CC2)CC[C@]314
inactive: activity change, negative = cytotoxicity (CAOV3) 11.9% [at 11.6 µM] | activity change, negative = cytotoxicity (CASKI) 18.4% [at 11.6 µM] | activity change, negative = cytotoxicity (Es-2) 3.95% [at 11.6 µM] | activity change, negative = cytotoxicity (HeLa) 1.82% [at 11.6 µM] | activity change, negative = cytotoxicity (Hek293T) 0.845% [at 11.6 µM] | activity change, negative = cytotoxicity (JEG-3) -5.35% [at 11.6 µM] | activity change, negative = cytotoxicity (OV90) 0.162% [at 11.6 µM] | activity change, negative = cytotoxicity (PA-1) 6.51% [at 11.6 µM] | activity change, negative = cytotoxicity (SKOV3) 9.08% [at 11.6 µM] | activity change, negative = cytotoxicity (Tov-21-G) 6.96% [at 11.6 µM]

CN1CCCC1CCOC(c1cc2nccc(C(=O)O)c2[nH]1)c1ccccc1Cl (stereo not given)
inactive: Potency (CAOV3) | Potency (CASKI) | Potency (Es-2) | Potency (HeLa) | Potency (Hek293T) | Potency (JEG-3) | Potency (OV90) | Potency (PA-1) | Potency (SKOV3) | Potency (Tov-21-G)

Clc1ccc(N2C[C@H]3CC[C@@H](C2)N3)nn1
inactive: Potency (CAOV3) | Potency (CASKI) | Potency (Es-2) | Potency (HeLa) | Potency (Hek293T) | Potency (JEG-3) | Potency (OV90) | Potency (PA-1) | Potency (SKOV3) | Potency (Tov-21-G)

C[C@]12CC[C@@H](O)C[C@H]1CC[C@@H]1[C@@H]2CC[C@]2(C)C(=O)CC[C@@H]12
inactive: Potency (CAOV3) | Potency (CASKI) | Potency (Es-2) | Potency (HeLa) | Potency (Hek293T) | Potency (JEG-3) | Potency (OV90) | Potency (PA-1) | Potency (SKOV3) | Potency (Tov-21-G)

OC1(c2ccc(Cl)cc2)c2ccccc2C2=NCCN21 (stereo not given)
inactive: Potency (CAOV3) | Potency (CASKI) | Potency (Es-2) | Potency (HeLa) | Potency (Hek293T) | Potency (JEG-3) | Potency (OV90) | Potency (PA-1) | Potency (SKOV3) | Potency (Tov-21-G)

COC1CC(O[C@H]2CC[C@@]3(C)C(=CCC4C3C(O)[C@@H](O)[C@]3(C)[C@@H](C(C)=O)CC[C@]43O)C2)OC(C)C1OC1CC(OC)C(OC2OC(C)C(O)C(O)C2O)C(C)O1 (stereo not given in full)
inactive: activity change, negative = cytotoxicity (CAOV3) -3.8% [at 11.6 µM] | activity change, negative = cytotoxicity (CASKI) -11.2% [at 11.6 µM] | activity change, negative = cytotoxicity (Es-2) -3.8% [at 11.6 µM] | activity change, negative = cytotoxicity (HeLa) -11.4% [at 11.6 µM] | activity change, negative = cytotoxicity (Hek293T) -2.86% [at 11.6 µM] | activity change, negative = cytotoxicity (JEG-3) -1.29% [at 11.6 µM] | activity change, negative = cytotoxicity (OV90) -0.104% [at 11.6 µM] | activity change, negative = cytotoxicity (PA-1) -3.19% [at 11.6 µM] | activity change, negative = cytotoxicity (SKOV3) -4.29% [at 11.6 µM] | activity change, negative = cytotoxicity (Tov-21-G) -7.27% [at 11.6 µM]
